From PubChem BioAssay AID624305 (National Center for Advancing Translational Sciences (NCATS), 2012)
Results filed as inconclusive are left out. Active and inactive are the calls of the source. The call rests on the fitted dose curve; in most records, active means well fitted activation curve with a large enough effect; inconclusive means small, poorly fitted or top-dose-only effect; inactive means no such curve, though single readings can be large or run the other way.

Assay: qHTS assay for re-activators of p53 using a Luc reporter: Hit Validation; further: nearly all actives have a fitted effect of over 75% in size; on activation: 0% is about no effect
Details: p53-responsive luciferase reporter cells, luminescence, H1299 line expressing heat-sensitive Ala138Val p53; series mostly up to 46.1 µM; activation: at the top concentration
Procedure, shortened: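 H1299 (p53-null) cells stably carrying p53-A138V and a BP100-luciferase reporter, 1000 cells/well, treated 24 h at 37 deg C. Compounds at several concentrations, 1:5 dilution; nocodazole control; luminescence read after 10 min with detection reagent.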
Potency means the concentration at half of the fitted maximal effect.

| Structure (SMILES) | activation | Potency |
| --- | --- | --- |
| Cc1ccccc1S(=O)(=O)Nc1nc2ccccc2nc1N1CCc2ccccc2C1 | 29.7% (inactive) |  |
| CCOC(=O)N(Cc1ccccc1)C(C(=O)O)C(C(=O)O)N(Cc1ccccc1)C(=O)OCC (stereo not drawn) | -2.08% (inactive) |  |
| Cc1c(C(=O)N(C)c2ccccc2Cl)cnn1-c1ccccc1 | 0.521% (inactive) |  |
| Cc1ccc(-c2nc(-c3cccnc3)no2)c(C)c1 |  | 4.61 µM (active) |
| Cc1cc(=O)[nH]c(N/N=C/c2ccccn2)n1 |  | 13 µM (active) |
| CCCN1CCC(=NNC(=O)CSc2cc(C)c(Br)cc2C)CC1 | -9.9% (inactive) |  |
| Cc1cc(C(=O)COC(=O)c2ccc(O)cc2)c(C)n1CC(F)(F)F |  | 20.6 µM (active) |
| Cc1ccc(NC(=O)c2ccc(OC(=O)COc3ccc(Cl)c(C)c3)cc2)cc1 |  | 9.2 µM (active) |
| CCCN1CCC(NC(=O)Cc2ccc(C)cc2)CC1 | -2.6% (inactive) |  |
| c1ccc(-c2cn3c(n2)SCC3)cc1 |  | 9.2 µM (active) |
| O=C(NC12CC3CC(CC(C3)C1)C2)c1ccc(-c2cccc(Cl)c2)o1 |  | 23.1 µM (active) |
| COCCn1c(SCC(=O)c2c(N)n(C3CC3)c(=O)[nH]c2=O)nnc1-c1cccc(C)c1 | -7.81% (inactive) |  |
| Cc1ccc(C(=O)Nc2ncc3c(n2)CC(c2ccco2)CC3=O)cc1 (stereo not drawn) | 31.8% (inactive) |  |
| Fc1cccc2sc(Nc3nnc(-c4ccco4)o3)nc12 |  | 11.6 µM (active) |
| Nc1c(C(=O)c2ccc(Cl)cc2)oc2ccccc12 | -86.5% (inactive) |  |
| CS(=O)(=O)n1nc(-c2ccc(Cl)cc2)nc1SCc1ccccc1 |  | 20.6 µM (active) |
| Cc1ccc(C(=O)Nc2ccn(C)n2)cc1 |  | 8.2 µM (active) |
| Cn1c(CCN2CCCCC2)nc2cc(NC(=O)Nc3ccccc3)ccc21 | 10.4% (inactive) |  |
| CCN(CC(=O)NCc1cccs1)c1ccc(S(=O)(=O)N2CCOCC2)cn1 | -24.5% (inactive) |  |

| Structure (SMILES) | activation | Potency |
| --- | --- | --- |
| Cc1csc(NC(=O)/C=C/c2ccco2)n1 |  | 10.3 µM (active) |
| Cc1ccc(NC(=O)Nc2ccccc2)c(Br)c1 |  | 8.2 µM (active) |
| O=C(CCS(=O)(=O)c1ccccc1)Nc1nc2c(s1)CCCC2 | 24.5% (inactive) |  |
| COc1ccc(C2SCCN2C(=S)Nc2ccc(Cl)cc2)cc1 (stereo not drawn) | 24.5% (inactive) |  |
| O=C(Oc1c(Cl)cc(Cl)c2cccnc12)c1cccc([N+](=O)[O-])c1 | -63.5% (inactive) |  |
| Cc1cc(C)nc(CC(N)=O)n1 | -13% (inactive) |  |
| O=C(NCCN1CCOCC1)c1cc(-c2cccs2)on1 |  | 23.1 µM (active) |
| O=C(NOCc1ccccc1)c1ccccc1 |  | 9.2 µM (active) |
| c1ccc(-c2cc3cc4c(cc3cn2)OCO4)cc1 |  | 11.6 µM (active) |
| Cc1cc(NC(c2cccnc2)c2ccc3cccnc3c2O)no1 (stereo not drawn) | 128% (inactive) |  |
| CCC(=O)Nc1ccc2oc(-c3cccc(C)c3)nc2c1 |  | 0.0731 µM (active) |
| CCCSc1ccc2nc(-c3ccccc3)cn2c1 |  | 0.206 µM (active) |
| CC(/C=N/Nc1nc2ccccc2[nH]1)=C\c1ccccc1 |  | 0.651 µM (active) |
| COC(=O)CSc1nc2cc3c(cc2cc1C#N)OCO3 | 16.1% (inactive) |  |
| COc1ccc(C(=O)N=c2nc3ccccn3s2)cc1 |  | 0.092 µM (active) |
| O=C(N/N=C1\CCc2ccccc21)c1ccccc1O |  | 1.03 µM (active) |
| Cc1ccc(-c2nnc(Oc3cccc(C)c3)c3ccccc23)cc1 |  | 7.31 µM (active) |
| Cc1cccc(NC(=O)/C=C/c2ccc(Cl)cc2)n1 |  | 2.31 µM (active) |
| CC1CCN(C2=C(NS(=O)(=O)c3ccc(Br)cc3)C(=O)c3ccccc3C2=O)CC1 | 35.9% (inactive) |  |
